# Inconclusive results are not listed. Calls of active or inactive are those of the source. Calls come from the whole dose curve.
# Test: qHTS assay for small molecules that induce genotoxicity in human embryonic kidney cells expressing luciferase-tagged ATAD5 - cell viability (AID 651634); note: nearly all actives have a fitted effect of over 25% in size; note: potency is the fitted concentration of half-maximal effect
# Conditions: HEK293T ATAD5-luc cells viability, CellTiter-Fluor, 15.5 h; series mostly up to 83.3 µM; activity, negative = cytotoxicity: at the top concentration
# Outline: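 Live-cell protease activity (CellTiter-Fluor, fluorescence) indicates viability. HEK293T cells with luciferase-tagged ATAD5; 15.5 hr compound treatment at 37C.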
# % is set by controls: 0 for no effect and ±100 for the full control effect.
SMILES,Potency,"activity, negative = cytotoxicity"
Cc1ncc([C@@H](CCCCCCc2ccc3c(n2)NCCC3)CC(=O)O)cn1,27.3 nM (active),–
O=C1NC(=O)C2CC=CCC12 (stereo unspecified),–,7.04% (inactive)
CCCCc1nc(Cl)c(CO)n1Cc1ccc(-c2ccccc2-c2nn[nH]n2)cc1,–,-3.25% (inactive)
Cc1ccccc1N=C(N)N=C(N)N,–,9.91% (inactive)
O=S(=O)(O)c1cccc(S(=O)(=O)O)c1,–,13.2% (inactive)
C1CCC2(CCCCO2)OC1,–,6.75% (inactive)
COc1c(N2CCNC(C)C2)c(F)cc2c(=O)c(C(=O)O)cn(C3CC3)c12 (stereo unspecified),–,16.7% (inactive)
CC[N+](CC)(CC(=O)Nc1c(C)cccc1C)Cc1ccccc1 (tested in a mixture with another compound),–,18.3% (inactive)
O=C(O)Cc1csc(-c2ccc(Cl)cc2)n1,–,25.4% (inactive)
CCCCCCC#CC(=O)OC,–,11.9% (inactive)
CCCCN(CCC(=O)OCC)C(C)=O,–,21.8% (inactive)
CC(=O)NC(=O)c1ccccc1O,–,18.1% (inactive)
CC[N+](CC)(CC)CCOc1cccc(OCC[N+](CC)(CC)CC)c1OCC[N+](CC)(CC)CC,–,-24% (inactive)
Cc1nc2ccc(CN(C)c3ccc(C(=O)N[C@@H](CCC(=O)O)C(=O)O)s3)cc2c(=O)[nH]1,inactive,–
NC(CCC(=O)O)C(=O)O (stereo unspecified),–,13.3% (inactive)
CCOC(=O)OC(C)OC1=C(C(=O)Nc2ccccn2)N(C)S(=O)(=O)c2ccccc21 (stereo unspecified),–,-9.15% (inactive)
Cc1ncc(COP(=O)(O)O)c(C=O)c1O,–,6.97% (inactive)
N[C@@H](CCC(=O)O)C(=O)O,inactive,–

SMILES,Potency,"activity, negative = cytotoxicity"
CCCC[N+](C)(CCCC)CCCC,–,13.9% (inactive)
CO[C@@]1(NC(=O)C(C(=O)O)c2ccc(O)cc2)C(=O)N2C(C(=O)O)=C(CSc3nnnn3C)CO[C@@H]21 (stereo partly specified),–,9.62% [at 39.1 µM] (inactive)
CC1=C(C/C=C(\C)CCC[C@H](C)CCC[C@H](C)CCCC(C)C)C(=O)c2ccccc2C1=O,–,-2.32% (inactive)
C=CCCC(=O)O,–,9.69% (inactive)
CCC(C(=O)NC(=O)NC(C)=O)c1ccccc1 (stereo unspecified),–,22.7% (inactive)
CCCCOC(=O)CCC(C)=O,–,7.9% (inactive)
C[N+]12CCC(CC1)C(OC(=O)C(O)(c1ccccc1)c1ccccc1)C2 (stereo unspecified),–,13.8% [at 39.1 µM] (inactive)
CCCCCCCCCC[N+](C)(C)[O-],–,27.8% (inactive)
CC(C)(N)C#N,–,5.39% [at 95.3 µM] (inactive)
Nc1c2c(nc3c1CCC3)CCCC2,–,19.5% (inactive)
Cc1ccc(-c2ncc(Cl)cc2-c2ccc(S(C)(=O)=O)cc2)cn1,–,18% (inactive)
O=C(O)c1cn(C2CC2)c2cc(N3CCNCC3)c(F)cc2c1=O,–,1.66% [at 39.1 µM] (inactive)
CC1CCC(CO)CC1 (stereo unspecified),–,4.35% [at 95.3 µM] (inactive)
FB(F)F,–,5.38% [at 95.3 µM] (inactive)
COc1ccnc(CS(=O)c2nc3cc(OC(F)F)ccc3[nH]2)c1OC (stereo unspecified),inactive,–
O=S(=O)(O)c1cc(O)c(O)c(S(=O)(=O)O)c1,–,-1.83% (inactive)
N[C@H](C(=O)O)[C@@H](O)c1ccc(O)c(O)c1,–,11.2% (inactive)

# Test: qHTS assay for small molecule disruptors of the mitochondrial membrane potential - cell viability (AID 720634);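 note: human HepG2 liver cancer cells; nearly all actives have a fitted effect of over 20% in size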
# Conditions: HepG2 viability, ATP luminescence (CellTiter-Glo), 1 h; series mostly up to 83.2 µM; activity change, negative = cytotoxicity: at the top concentration
# Outline: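 Human hepatoma HepG2 cells were treated for 1 hr with test chemicals, then given m-MPI dye and CellTiter-Glo. Cell viability reflects luminescence proportional to cellular ATP.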
SMILES,"activity change, negative = cytotoxicity",outcome
Cc1ncc([C@@H](CCCCCCc2ccc3c(n2)NCCC3)CC(=O)O)cn1,37.3% (inactive),–
O=C1NC(=O)C2CC=CCC12 (stereo unspecified),2.19% (inactive),–
CCCCc1nc(Cl)c(CO)n1Cc1ccc(-c2ccccc2-c2nn[nH]n2)cc1,-16.2% (inactive),–
Cc1ccccc1N=C(N)N=C(N)N,11.7% (inactive),–
O=S(=O)(O)c1cccc(S(=O)(=O)O)c1,9.2% (inactive),–
C1CCC2(CCCCO2)OC1,-7.17% (inactive),–
COc1c(N2CCNC(C)C2)c(F)cc2c(=O)c(C(=O)O)cn(C3CC3)c12 (stereo unspecified),3.49% (inactive),–
CC[N+](CC)(CC(=O)Nc1c(C)cccc1C)Cc1ccccc1 (tested in a mixture with another compound),9.15% (inactive),–
O=C(O)Cc1csc(-c2ccc(Cl)cc2)n1,-4.14% (inactive),–
CCCCCCC#CC(=O)OC,-2.13% (inactive),–
CCCCN(CCC(=O)OCC)C(C)=O,-13.8% (inactive),–
CC(=O)NC(=O)c1ccccc1O,7.04% (inactive),–
CC[N+](CC)(CC)CCOc1cccc(OCC[N+](CC)(CC)CC)c1OCC[N+](CC)(CC)CC,5.35% (inactive),–
Cc1nc2ccc(CN(C)c3ccc(C(=O)N[C@@H](CCC(=O)O)C(=O)O)s3)cc2c(=O)[nH]1,–,inactive
NC(CCC(=O)O)C(=O)O (stereo unspecified),6.74% (inactive),–
CCOC(=O)OC(C)OC1=C(C(=O)Nc2ccccn2)N(C)S(=O)(=O)c2ccccc21 (stereo unspecified),18.8% (inactive),–
Cc1ncc(COP(=O)(O)O)c(C=O)c1O,-4.47% (inactive),–
N[C@@H](CCC(=O)O)C(=O)O,–,inactive

SMILES,"activity change, negative = cytotoxicity",outcome
CCCC[N+](C)(CCCC)CCCC,-4.19% (inactive),–
CO[C@@]1(NC(=O)C(C(=O)O)c2ccc(O)cc2)C(=O)N2C(C(=O)O)=C(CSc3nnnn3C)CO[C@@H]21 (stereo partly specified),22.8% [at 39.1 µM] (inactive),–
C=CC(=O)OCCCl,5.72% [at 95.3 µM] (inactive),–
CC1=C(C/C=C(\C)CCC[C@H](C)CCC[C@H](C)CCCC(C)C)C(=O)c2ccccc2C1=O,6.51% (inactive),–
C=CCCC(=O)O,4.11% (inactive),–
CCC(C(=O)NC(=O)NC(C)=O)c1ccccc1 (stereo unspecified),6.1% (inactive),–
CCCCOC(=O)CCC(C)=O,11.6% (inactive),–
C[N+]12CCC(CC1)C(OC(=O)C(O)(c1ccccc1)c1ccccc1)C2 (stereo unspecified),-10.2% [at 39.1 µM] (inactive),–
CCCCCCCCCC[N+](C)(C)[O-],8.43% (inactive),–
CC(C)(N)C#N,9.19% [at 95.3 µM] (inactive),–
Nc1c2c(nc3c1CCC3)CCCC2,6.36% (inactive),–
Cc1ccc(-c2ncc(Cl)cc2-c2ccc(S(C)(=O)=O)cc2)cn1,-18.5% (inactive),–
O=C(O)c1cn(C2CC2)c2cc(N3CCNCC3)c(F)cc2c1=O,-11% [at 39.1 µM] (inactive),–
CC1CCC(CO)CC1 (stereo unspecified),-12.3% [at 95.3 µM] (inactive),–
FB(F)F,8.84% [at 95.3 µM] (inactive),–
COc1ccnc(CS(=O)c2nc3cc(OC(F)F)ccc3[nH]2)c1OC (stereo unspecified),–,inactive
O=S(=O)(O)c1cc(O)c(O)c(S(=O)(=O)O)c1,4.35% (inactive),–
N[C@H](C(=O)O)[C@@H](O)c1ccc(O)c(O)c1,26.3% (inactive),–

# — PubChem BioAssay (Tox21)
